Screens as filed in PubChem BioAssay.
Only some compounds are listed: those with a hit (about 11% of all), similar ones and a draw of the others.
BAZ2B block: BAZ2B (human) inhibition; AlphaScreen BAZ2B-H3K14Ac peptide displacement; Potency, µM (series often up to 114 µM), without a hit: top-dose activity change, negative = inhibition, most hits filed as inhibitors; 360,000 compounds, 4.4% hits; AID 504333; note: % is set by controls: 0 for no effect and ±100 for the full control effect; nearly all actives have a fitted effect of over 60% in size
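AlphaScreen displacement: compounds (up to 110uM) incubated 30 min at room temperature with a preformed 50 nM BAZ2B/50 nM biotinylated H3K14Ac peptide complex in PBS pH 7.4 with Tween-20. Donor and acceptor beads at 10 ug/mL final added, 20 min light-protected before reading.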
HP1b binding inh: HP1-beta chromodomain-methylated histone interaction inhibition. P83916. AlphaScreen HP1-beta / biotin-H3K9me3 peptide binding. Potency, µM (doses to about 114 µM), for inactives: top-dose activity change, negative = inhibition, hits mostly inhibitors. 390,000 compounds, 0.56% hits. AID 540317; note: nearly all actives have a fitted effect of over 70% in size
Target sequence (P83916 whole entry, looked up): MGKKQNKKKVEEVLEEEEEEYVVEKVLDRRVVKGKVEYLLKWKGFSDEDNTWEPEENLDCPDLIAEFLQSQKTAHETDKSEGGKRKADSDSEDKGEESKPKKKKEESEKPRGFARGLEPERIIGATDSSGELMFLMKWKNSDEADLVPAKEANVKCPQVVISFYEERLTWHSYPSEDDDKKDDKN
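Compound inhibition of the preformed complex between 50 nM HP1-beta and 50 nM biotinylated H3K9me3 peptide was read by AlphaScreen. Buffer was PBS pH 7.4 with 0.01% Tween-20. Incubations ran 30 min at room temperature, with 10 ug/mL donor/acceptor beads.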
JMJD2A Tudor inh: JMJD2A Tudor domain (human) inhibition; Potency, µM (highest dose often 114 µM), for inactives: at the top dose activity change, negative = inhibition, usual class: inhibitors; 390,000 compounds, 4.4% hits; AlphaScreen JMJD2A-Tudor / H3K4me3 peptide binding; O75164; note: % is set by controls: 0 for no effect and ±100 for the full control effect; nearly all actives have a fitted effect of over 50% in size
G9a block: G9a (human) methyltransferase inhibition | Potency, µM (doses to about 102 µM), for inactives: at the highest dose activity, negative = inhibition, hits mostly inhibitors | 350,000 compounds, 8.8% hits | AID 504332 | G9a H3K9 monomethylation, AlphaScreen, 2 h | Q96KQ7; note: % is set by controls: 0 for no effect and ±100 for the full control effect; nearly all actives have a fitted effect of over 75% in size
Target sequence (Q96KQ7 913-1193 limits assumed): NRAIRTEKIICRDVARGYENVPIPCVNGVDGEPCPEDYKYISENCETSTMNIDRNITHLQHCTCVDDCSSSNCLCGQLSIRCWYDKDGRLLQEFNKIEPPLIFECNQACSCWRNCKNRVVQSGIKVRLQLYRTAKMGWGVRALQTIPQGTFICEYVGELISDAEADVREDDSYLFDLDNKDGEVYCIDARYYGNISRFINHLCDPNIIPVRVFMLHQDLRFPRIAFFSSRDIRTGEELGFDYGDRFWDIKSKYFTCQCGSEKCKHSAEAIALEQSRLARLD
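AlphaScreen read-out: biotin-H3K9 peptide (500 nM) methylation by 20 nM enzyme with 20 uM SAM, 2 h at room temperature after 15 min compound preincubation; anti-monomethyl H3K9 antibody plus donor/acceptor beads, 10 min dark.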
L3MBTL1 block: L3MBTL1 (human) inhibition. AlphaScreen L3MBTL1–H3K9me1 peptide binding. Potency, µM (doses to about 57.1 µM), for the others: top-dose activity, negative = inhibition, actives largely listed as inhibitors. 230,000 compounds, 0.66% hits; note: % is set by controls: 0 for no effect and ±100 for the full control effect; nearly all actives have a fitted effect of over 60% in size
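First, the protein-peptide complex forms for 30 min at room temperature (L3MBTL1 50 nM, biotinylated H3K9me1 peptide 75 nM). Next, compounds are pin-transferred and incubated 30 min. Finally, AlphaScreen beads are added and read after 30 min.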
* hit, by the source's call; ? = inconclusive; · = no result given; [ ] = dose if it differs, or a comment. Calls come from the whole dose curve; as a rule, active = well fitted inhibition curve with a large enough effect; inconclusive = small, poorly fitted or top-dose-only effect; inactive = no such curve, though single readings can be large or run the other way. Potency is the fitted concentration of half-maximal effect.

SMILES	BAZ2B block	HP1b binding inh	JMJD2A Tudor inh	G9a block	L3MBTL1 block
O=C(Nc1nnc(-c2cccs2)s1)c1cccc(F)c1	-20.3%	22.6%	-8.8%	31.6µM*	0.3%
Cc1ccc(-c2cn3c(n2)sc2cc(C(=O)N4CCCCC4)ccc23)cc1	?	43.9%	-14.8%	-27.7%[59 µM]	·
CCOc1ccc(OCCn2c(=S)[nH]c3ccccc32)cc1	50.1µM*	?	?	7.08µM*	-9.7%
O=C(Nc1ccccc1N1CCOCC1)C1CCCO1 (stereo not drawn)	·	25.7%	0.8%	·	-1.6%
CN1CCC23c4ccccc4NC1C21CCN(C)C3Nc2ccccc21	·	0.9%	-21.1%	·	·
COc1ccc(C(=O)C[n+]2ccccc2C)cc1	-3.3%	?	25.1µM*	-6.5%[59 µM]	-9.2%
COc1ccc(C(=O)Nc2cc(-c3cccc(C)c3)nn2-c2ccccc2)cc1	5.4%	12.3%[57 µM]	-8.4%	2.1%[59 µM]	·
COc1ccc(CC(CC(=O)O)C(=O)Nc2ccc(Cl)c(Cl)c2)cc1 (stereo not drawn)	2.7%	1.5%	8.91µM*	5.6%	-0.2%
COc1ccc(OC)c2[nH]c(=O)c(CCNC(=S)NC(C)(C)C)cc12	·	3.7%	-26.9%	-42.9%	·
O=C(O)CCc1ccc(-c2cccs2)n1-c1ccc(C(=O)O)cc1	-38.9%	8.0%	?	14.1µM*	-29.0%
COC(=O)C1=C(C(=O)OC)[C@@H]2N(C)c3ccc(OC)cc3[C@@]23C[C@@H](C(=O)OC)N(C(=O)c2ccc(Br)cc2)C3=N1	20µM*	-23.3%	12.6µM*	?	·
CC(=O)c1ccc(NC(=O)CSc2ccc3nnc(-c4ccccn4)n3n2)cc1	0.7%	45.5%	31.6µM*	89.0%	·
COc1cc(C(=O)NNC(=S)NC(=O)c2ccccc2C)cc(OC)c1OC	0.2%	29.0%	4.8%	?	14.2%
COc1ccccc1OCC(=O)NNc1c2ccccc2nc2ccccc12	?	-10.2%	?	35.5µM*	-8.7%
N#Cc1c(-c2ccco2)cc(-c2cccnc2)nc1N	?	49.0%	-15.0%	35.5µM*	-16.3%
C#CCOCCOCCOCCNc1nc(N2CCN(C(=O)[C@H]([C@@H](C)CC)n3cc(CCCN=C(N)N)nn3)CC2)nc(N2CCN(C(=O)[C@H]([C@@H](C)CC)n3cc(CCC(=O)O)nn3)CC2)n1	·	30.1%	-3.6%	·	·
CCOC(=O)c1cc2c(c(-c3ccccc3)n1)[C@H](CCO)N(S(=O)(=O)C(C)(C)C)C2	·	69.8%	-8.9%	·	·
COc1cc2c(cc1OC)C(COc1ccc(F)cc1)N(C(=O)Cc1ccc(F)cc1)CC2 (stereo not drawn)	-18.7%	24.5%	-27.5%	-29.5%[59 µM]	·
Cc1nc(NCCCn2ccnc2)c2ccccc2n1	-8.6%	20.6%	89.1µM*	-0.8%[59 µM]	5.1%
CC(C)=NOc1nc(NC(=O)NS(=O)(=O)c2ccccc2Cl)nc(N(C)C)n1	·	26.4%	-12.7%	·	·
O=[N+]([O-])c1cccc2ccc(/C=C/c3ccc(C(F)(F)F)cc3)nc12	-5.9%	-19.8%	?	35.5µM*	-0.4%
O=C(O)CSc1ncnc2c1sc1nc(-c3ccccc3)c3c(c12)CCC3	50.1µM*	-33.7%[57 µM]	50.1µM*	39.8µM*	·
COC(=O)c1c(C)sc(-c2c(-c3ccc(OC)c(F)c3)[nH]c3c2c(=O)n(C)c(=O)n3C)c1O	-18.8%	27.6%	-0.3%	2.9%[59 µM]	·
CCc1nc(Nc2ccc(F)cc2)c2oc3ccccc3c2n1	0.3%	42.7%	0.7%	44.7µM*	·
C=CCN(CC=C)CC(=O)Nc1ccc(S(N)(=O)=O)cc1	7.8%	22.5%	-11.8%	0.708µM*	4.6%
SMILES	BAZ2B block	HP1b binding inh	JMJD2A Tudor inh	G9a block	L3MBTL1 block
O=C(O)c1cccc(Nc2nc(-c3ccccc3)nc3ccccc23)c1	?	15.9%	-13.2%	56.2µM*	·
NNC(=O)Nc1cccc(C(F)(F)F)c1	-2.4%	55.8%	-6.3%	14.9%	3.6%
Cc1ccc([C@H]2Nc3ccc(S(=O)(=O)Nc4cccc(Cl)c4C)cc3[C@H]3C=CC[C@H]32)cc1	?	1.2%	?	14.1µM*	·
O=C(NNC(=S)NC(=O)c1cccs1)c1cccnc1	9.2%	44.8%	-9.1%	44.7µM*	3.1%
Cc1ccc(C(=O)NCCNC(=O)c2ccco2)cn1	2.5%	0.1%	-12.9%	-8.7%	·
COc1cccc(CNC(=O)CCc2c(C)nc3c4c(C)cc(C)nc4nn3c2C)c1	-4.3%	12.6%	-12.1%	-1.3%[59 µM]	·
